FMDV inh = antivirals against foot and mouth disease virus | Potency, µM (series often up to 57.9 µM), inactives show at the highest dose activity change, negative = inhibition, hits mostly inhibitors | FMDV antiviral cell-based qHTS | actives 1.2% (n = 410,000); calls by dose curve; tested in HEK293T cells; note: read-out not given here; nearly all actives have a fitted effect of over 45% in size
HCV inhibitor = inhibitors of hepatitis C virus infection | actives 3.4% (n = 340,000) | AID 651820 | Potency, µM (highest dose often 41.8 µM), without a hit: at the top dose activity change, negative = inhibition, actives largely listed as inhibitors | Huh7.5.1 HCVcc-Cre infection, luciferase reporter, 44 h; active = well fitted inhibition curve with a large enough effect; inconclusive = small, poorly fitted or top-dose-only effect, or another doubt; inactive = no such curve, though single readings can be large or run the other way
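Cells seeded at 1,000/well and cultured 4 h, then compounds added followed by HCVcc-Cre virus (~0.5 moi). After 44 h further culture, luciferase substrate was added, plates held 15 min at room temperature, and luminescence read for 15 sec.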
Lassa entry inh = Lassa virus entry inhibition | AID 540256 | actives 1.2% (n = 300,000) | Potency, µM (highest dose often 37.9 µM), without a hit: at the top dose activity change, negative = inhibition, most hits filed as inhibitors | Lassa virus pseudotype entry inhibition, cell reporter; calls by dose curve; tested in HEK293 cells; note: nearly all actives have a fitted effect of over 50% in size
VACV mCherry inh = inhibitors of vaccinia virus infection (mCherry reporter signal); actives 0.63% (n = 310,000); Potency, µM (highest dose often 36.5 µM), for inactives: top-dose activity change, negative = inhibition, usual class: inhibitors; Vaccinia virus mCherry reporter infection, fluorescence; calls by dose curve; tested in A549 cells; note: nearly all actives have a fitted effect of over 35% in size
Vaccinia Venus = vaccinia inhibition (Venus reporter) | Vaccinia virus Venus reporter expression, fluorescence | actives 0.46% (n = 330,000) | AID 720580 | Potency, µM (top dose mostly 36.5 µM), without a hit: top-dose activity change, negative = inhibition, usual class: inhibitors; calls by dose curve; tested in A549 cells; note: nearly all actives have a fitted effect of over 30% in size
Marburg entry inh = Marburg virus entry inhibition. Marburg virus pseudotyped entry inhibition, cell reporter. Potency, µM (doses to about 37.8 µM), for inactives: at the highest dose activity change, negative = inhibition, usual class: inhibitors. actives 1.8% (n = 300,000). AID 540276; calls by dose curve; tested in HEK293 cells
An asterisk follows results filed as active; i = inactive; ? = inconclusive; / = no result given; [ ] = remark or other dose. The list is not random: actives were taken first. Their share in the collection is about 5.3%. % is set by controls: 0 for no effect and ±100 for the full control effect; potency is the fitted concentration of half-maximal effect.

SMILES | FMDV inh | HCV inhibitor | Lassa entry inh | VACV mCherry inh | Vaccinia Venus | Marburg entry inh
COc1ccc(C(C(=O)NC2CCCCC2)N(C(=O)CCl)c2ccc(OC)cc2)cc1 (centres undefined) | 8.91µM* | 1µM* | -23.7% | i | -16.8% | -14.5%
Cc1ccc2nc(-c3ccc(NS(C)(=O)=O)cc3)cc(-c3ccccc3)c2c1 | -26.5% | ? | -17.9% | / | / | -15.5%
NC(N)=NC(=O)c1nc(Cl)c(N)nc1N | -11.9% | ? | 5.4% | ? | -23.6% | -15.9%
CN1/C(=C\C(=O)c2cccnc2)C(C)(C)c2ccccc21 | 18.1% | 7.9% | -0.2% | -4.2% | -16.7% | 7.2%
O=C(CC1(O)C(=O)Nc2cc(Cl)cc(Cl)c21)c1ccccc1O (centres undefined) | -17.9% | 25.1µM* | -17.5% | / | -12.6% | ?
CN(C)CC(C(=O)Cc1ccccc1)c1ccccc1 (centres undefined) | 28.2µM* | 8.6% | -0.8%[46.1 µM] | -22.9% | ? | ?
CCCCNC(=S)Nc1cccc2cnccc12 | -4.4% | 10µM* | -13.0% | -14.5% | 1.0% | ?
CC(=O)N1CCC[C@H]1C(=O)NCC1Cc2cc(Cl)cc(-c3ccc4[nH]ccc4c3)c2O1 (some centres undefined) | 16.0% | / | / | -18.5% | -10.1% | /
CCN(CC)CCNC(=O)c1ccc(NC(=O)c2ccccc2-c2ccc(C(F)(F)F)cc2)cc1 | -10.8% | ? | ? | -28.8% | -20.4% | 2.82µM*
Cc1nn(-c2ccccc2)c(Cl)c1CN(C(=O)CCl)c1ccc(Cl)cc1 | -3.6% | 10µM* | ? | -1.0% | -23.8% | ?
Cc1cc(OCCOCCNC(C)C)cc(C)c1Cl | 0.0% | ? | ? | / | -26.7% | ?
O=C(NCc1ccc2c(c1)OCO2)c1cc(-c2ccccc2)c(N2CCOCC2)s1 | -25.1% | 14.1µM* | / | / | / | /
S=C(NNc1nc(Nc2ccccc2)nc(N2CCCCC2)n1)NC1CCCCC1 | -14.5% | ? | -5.8% | -16.2% | -8.9% | 10µM*
COc1ccccc1CNC(=O)c1ccc2c(c1)nc(C)n2-c1ccccc1OC | -1.8% | / | 3.8%[46.1 µM] | -14.7% | 3.5% | /
COc1cccc(CCc2ccccc2OCC(CN(C)C)OC(=O)CCC(=O)O)c1 (centres undefined) | / | / | / | -15.0% | -18.6% | /
O=C(Nc1ccc(NC(=O)c2ccco2)nc1)c1ccco1 | -42.6% | 13.7% | ? | i | -10.4% | ?
CCCC[C@@H](CNC)NC[C@H](Cc1ccc(O)cc1)NCCc1ccc(OCC)cc1 | -1.9% | ? | / | ? | 12.6µM* | /
Cc1ccc(-n2nc3c(=O)n(CC(=O)NCCc4ccccc4C)nc(C)c3c2C)cc1 | ? | 5.01µM* | 0.0%[46.1 µM] | ? | ? | ?
COc1ccc(-c2c(C)[nH]n3c(=O)c(Cc4ccccc4)c(C)nc23)cc1OC | -4.0% | ? | ? | -13.0% | -20.7% | 7.94µM*
CCOC(=O)Cc1n[nH]c(=O)c2ccccc12 | -6.0% | -8.7% | 21.4%[46.1 µM] | -9.8% | 6.5% | -3.2%
C(=C1C=c2ccccc2=C1)c1ccc(N=Nc2ccc(C=C3C=c4ccccc4=C3)cc2)cc1 | / | / | / | -0.1% | -12.9% | /
O=C(N/N=C/c1ccccc1Cl)c1n[nH]c2c1CCCC2 | ? | 5.2% | ? | / | / | 1.3µM*
O=C1/C(=C/c2ccncc2)SC(=S)N1Cc1ccccc1 | ? | 7.4% | -25.7% | -11.7% | -7.0% | 11.2µM*
Oc1cc2c(cc1O)[C@H]1c3ccccc3CNC1CC2 (some centres undefined) | / | / | / | / | / | 15.8µM*
CN(C)c1ccc(-c2ccc(CCO)cc2)cc1 | / | / | / | 24.7% | -5.8% | /
SMILES | FMDV inh | HCV inhibitor | Lassa entry inh | VACV mCherry inh | Vaccinia Venus | Marburg entry inh
CC(C)n1c2ccccc2c2cc([N+](=O)[O-])ccc21 | -27.4% | 8.91µM* | 4.7% | -20.9% | -15.4% | ?
O=C(CC1(O)C(=O)Nc2ccccc21)c1ccccc1O (centres undefined) | 6.8% | 9.5% | -5.4% | / | -19.2% | 7.0%
CCOc1ccc(NS(=O)(=O)c2cccc(C(=O)N3CCN(C/C=C/c4ccccc4)CC3)c2)cc1 | 28.2µM* | ? | ? | i | ? | ?
COc1ccccc1C1CN(CCNC(=O)[C@@H]2CSC(=O)N2)Cc2ccccc2O1 (some centres undefined) | 58.0% | / | / | -7.8% | -7.3% | /
CC(=O)NC(c1ccc2ccccc2c1)c1ccc2cccnc2c1O (centres undefined) | -12.5% | 2.51µM* | ? | ? | ? | ?
O=C1/C(=C/c2ccc(N3CCOCC3)o2)SC(=Nc2ccccc2)N1CCc1c[nH]c2ccccc12 | -15.7% | 3.16µM* | 7.08µM* | ? | 19.5% | ?
COc1ccc(Nc2nc3ccccc3n3cnnc23)cc1 | -21.9% | 20µM* | 15.5%[14.3 µM] | -14.2% | -12.4% | -0.8%
COc1ccc(C2=NN(CN3C(=O)C(=O)c4ccccc43)C(c3ccc(Br)cc3)C2)cc1 (centres undefined) | / | 10µM* | -23.7% | i | -5.2% | ?
CC(C)(C)C(=O)Nc1ccc(NC(=O)c2ccco2)nc1 | 6.31µM* | 10.1% | ? | -8.4% | -5.9% | ?
Clc1ccccc1OCCCOc1cccc2cccnc12 | 22.9% | -6.9% | ? | ? | -29.7% | ?
CCCC(C)(C)C(=O)N1CCC1(C)C(=O)NS(=O)(=O)c1ccc(Br)cc1 (centres undefined) | 26.4% | / | / | i | -3.6% | /
COc1ccc2oc(-c3ccccc3)c(C(=O)N(C)C)c2c1 | 4.6% | -16.0% | / | / | / | /
COC(=O)C1=C(C)N(CCC(C)O[Si](C)(C)C(C)(C)C)C(=O)N(C(C)=O)C1c1ccccc1 (centres undefined) | / | / | / | / | / | 7.2%[14.2 µM]
CCc1ccc(CN2CCC(C(=O)Nc3ccc(Oc4ccccc4)nc3)CC2)o1 | ? | 11.2µM* | -26.9%[46.1 µM] | i | -23.2% | ?
COc1cc(-c2nnc(-c3cc(OC)c(OC)c(OC)c3)o2)cc(OC)c1OC | ? | ? | -12.7% | / | -15.2% | 0.0%
CCOC(=O)CSc1nc2ccccc2c(=O)n1CC1COc2ccccc2O1 (centres undefined) | -7.1% | 2.51µM* | 7.7% | / | / | -3.2%
COc1ccc(C(C)=O)cc1COC(=O)c1ccc(OCc2c(C)noc2C)cc1 | -9.2% | ? | -7.2% | -7.0% | -5.2% | -7.3%
O=C1c2cccc3cccc(c23)C(=O)N1CC1CCN(CC(O)COc2ccc3ccccc3c2)CC1 (centres undefined) | ? | 7.94µM* | / | / | / | -1.5%
